The nature of test [1]: binders of probe aFSTL3 on microarray, primary screen, stem cell growth factor project, biochemical, small-molecule microarray, fluorescence 635/667 (AID 1064).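 Note: measures binding of the biotinylated anti-FSTL3 antibody to printed compounds.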 The conditions noted are these: higher = more signal.
The nature of test [2]: binders from COS7 lysate, DM2A8 probe, primary screen, torsin A project, cell lysate, small-molecule microarray, fluorescence 635/667 (AID 1065). Conditions: higher = more signal, COS7 lysate expressing mutant human TOR1A.
Test [3] is described as follows: binders of probe aFGF2 on microarray, primary screen, stem cell growth factor project, biochemical, small-molecule microarray, fluorescence 635/667 (AID 1067).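 Note: measures binding of biotinylated aFGF2 protein to printed compounds on slides; z-score merges feature fluorescence and signal-to-noise across triplicate slides.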 Conditions: higher = more signal.
A short description of test [4]: binders of probe aFGF10 on microarray, primary screen, stem cell growth factor project, biochemical, small-molecule microarray, fluorescence 635/667 (AID 1071).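 Note: score merges 667 nm spot intensity and signal to noise from triplicate slides.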 Conditions: higher = more signal.
Test [5] deals with Neurogenic locus notch homolog protein 2 (Homo sapiens) (UniProt Q04721). As to the kind of experiment: Notch2 binders on small-molecule microarrays, primary screen, biochemical, small-molecule microarray, 635 nm fluorescence, stem cell growth factors (AID 1073). Conditions: Notch2 binding, higher = more signal.
Test [6] addresses Pro-neuregulin-1, membrane-bound isoform (Homo sapiens) (UniProt Q02297). As to the kind of experiment: NRG1 binders on small-molecule microarrays, primary screen, psychiatric disease protein project, biochemical, small-molecule microarray, fluorescence 635/667 (AID 1075).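 Note: score combines 667 nm spot fluorescence with signal to noise.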 Conditions: NRG1 binding, 635 nm fluorescence, higher = more signal.
The test system of test [7] is Neuregulin-1 EGF-like domain. Nature of the test: binders of neuregulin-1 EGF-like domain, primary screen, biochemical, small-molecule microarray, 635 nm fluorescence (AID 1081).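 Note: binding of the protein to compounds printed on small-molecule microarray slides.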 The conditions noted are these: small-molecule microarray binding, higher = more signal.
A short description of test [8]: FRG1 promoter luciferase signal modulators, primary screen, FRG1 inhibition for FSHD, cell-based, C2C12 myotubes, firefly/Renilla luciferase, luminescence (AID 1084). The conditions noted are these: higher = more signal, called active from +8 up or from −8 down.
The nature of test [9]: binders of probe aFST on microarray, primary screen, stem cell growth factor project, biochemical, small-molecule microarray, fluorescence 635/667 (AID 1086).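 Note: score merges 667 nm fluorescence with signal-to-noise of each printed compound spot.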 Conditions: higher = more signal.
A short description of test [10]: binders of probe aHhip on microarray, primary screen, stem cell growth factor project, biochemical, small-molecule microarray, fluorescence 635/667 (AID 1087).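 Note: score merges spot fluorescence at 667nm with spot signal to noise ratio.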 The conditions noted are these: higher = more signal.
For test [11], the system named is PRMT1 (protein arginine N-methyltransferase 1). Nature of the test: PRMT1 binders on small-molecule microarrays, primary screen, biochemical, small-molecule microarray, 635 nm fluorescence (AID 1088).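 Note: binding of Prmt1 protein to compounds spotted on small-molecule microarray slides.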 Conditions: small-molecule microarray binding, higher = more signal.
Test [12] is described as follows: yeast growth modulation, basal conditions, primary screen, YJM789 clinical isolate, OD600, 24 h (AID 1089).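 Note: growth of clinical yeast isolate S. cerevisiae YJM 789 seeded 1000 cells per well; test concentration not given here.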 The conditions noted are these: S. cerevisiae YJM789 growth, higher = more signal, called active from +8 up or from −8 down.
Test [13] in a line: fission yeast growth modulation, primary screen, strain 972, OD600, 24 h, no modulator (AID 1090).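 Note: basal condition with compound alone and no growth modifier present; test concentration not given here.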 Conditions: S. pombe 972 growth, higher = more signal, called active from +8 up or from −8 down.
A short description of test [14]: S. cerevisiae growth modulation with rapamycin, primary screen, strain BY4716, OD600, 96 h (AID 1091). Note: test concentration not given here. The conditions noted are these: higher = more signal, called active from +8 up or from −8 down.
The target in test [15] is Torsin-1A-interacting protein 2 (Homo sapiens) (UniProt Q8NFQ8). As to the kind of experiment: LULL1 binders on small-molecule microarray, primary screen, cell lysate, human LULL1 lysate, 635/667 nm fluorescence (AID 1092).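 Note: probe is lysate of COS7 cells overexpressing human LULL1; score merges per-feature 667 nm fluorescence with signal-to-noise.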 Conditions: hLULL1 lysate binding, 635 nm fluorescence, higher = more signal.
Test [16] is described as follows: E. coli growth modulation, two-sided OD650, primary screen, E. coli filamentation project, strain DRC41, 24 h (AID 1093).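 Note: MC1000 strain lacking acrAB efflux and sulA so SOS filamentation is blocked; test concentration not given here.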 The conditions noted are these: OD650, 24 h, higher = more signal, called active from +8 up or from −8 down.
Test [17] is described as follows: small-molecule microarray binders of probe aLefty2, primary screen, biochemical, biotinylated probe, 635/667 nm fluorescence (AID 1094).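 Note: score merges spot fluorescence near 667 nm with spot signal-to-noise ratio.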 Conditions: higher = more signal.
The test system of test [18] is Noggin (protein binding on small-molecule microarray). Nature of the test: Noggin binders on small-molecule microarray, primary screen, biochemical, 635/667 nm fluorescence (AID 1095).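 Note: score merges 667 nm feature fluorescence with signal to noise over triplicate slides.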 The conditions noted are these: 635 nm fluorescence, higher = more signal.
Test [19] concerns the target Neurogenic locus notch homolog protein 3 (Homo sapiens) (UniProt Q9UM47). Nature of the test: NOTCH3 binders on small-molecule microarray, primary screen, biochemical, 635/667 nm fluorescence (AID 1096). Conditions: NOTCH3 binding, 635 nm fluorescence, higher = more signal.
The nature of test [20]: small-molecule microarray binders of probe aEGFR, primary screen, biochemical, biotinylated probe, 635/667 nm fluorescence (AID 1097).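 Note: probe is a biotinylated anti-EGFR antibody binding compounds printed on slides; score combines fluorescence near 667 nm and signal to noise of each spot.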 The conditions noted are these: higher = more signal.

The values that follow come from PubChem BioAssay.

Where “and” joins values, the source holds several entries; their conditions need not be identical. Equal entries are not always repeated. Calls of active or inactive are those of the source.

Chain of Neurogenic locus notch homolog protein 2 (Homo sapiens) (Q04721 whole entry, looked up, canonical isoform): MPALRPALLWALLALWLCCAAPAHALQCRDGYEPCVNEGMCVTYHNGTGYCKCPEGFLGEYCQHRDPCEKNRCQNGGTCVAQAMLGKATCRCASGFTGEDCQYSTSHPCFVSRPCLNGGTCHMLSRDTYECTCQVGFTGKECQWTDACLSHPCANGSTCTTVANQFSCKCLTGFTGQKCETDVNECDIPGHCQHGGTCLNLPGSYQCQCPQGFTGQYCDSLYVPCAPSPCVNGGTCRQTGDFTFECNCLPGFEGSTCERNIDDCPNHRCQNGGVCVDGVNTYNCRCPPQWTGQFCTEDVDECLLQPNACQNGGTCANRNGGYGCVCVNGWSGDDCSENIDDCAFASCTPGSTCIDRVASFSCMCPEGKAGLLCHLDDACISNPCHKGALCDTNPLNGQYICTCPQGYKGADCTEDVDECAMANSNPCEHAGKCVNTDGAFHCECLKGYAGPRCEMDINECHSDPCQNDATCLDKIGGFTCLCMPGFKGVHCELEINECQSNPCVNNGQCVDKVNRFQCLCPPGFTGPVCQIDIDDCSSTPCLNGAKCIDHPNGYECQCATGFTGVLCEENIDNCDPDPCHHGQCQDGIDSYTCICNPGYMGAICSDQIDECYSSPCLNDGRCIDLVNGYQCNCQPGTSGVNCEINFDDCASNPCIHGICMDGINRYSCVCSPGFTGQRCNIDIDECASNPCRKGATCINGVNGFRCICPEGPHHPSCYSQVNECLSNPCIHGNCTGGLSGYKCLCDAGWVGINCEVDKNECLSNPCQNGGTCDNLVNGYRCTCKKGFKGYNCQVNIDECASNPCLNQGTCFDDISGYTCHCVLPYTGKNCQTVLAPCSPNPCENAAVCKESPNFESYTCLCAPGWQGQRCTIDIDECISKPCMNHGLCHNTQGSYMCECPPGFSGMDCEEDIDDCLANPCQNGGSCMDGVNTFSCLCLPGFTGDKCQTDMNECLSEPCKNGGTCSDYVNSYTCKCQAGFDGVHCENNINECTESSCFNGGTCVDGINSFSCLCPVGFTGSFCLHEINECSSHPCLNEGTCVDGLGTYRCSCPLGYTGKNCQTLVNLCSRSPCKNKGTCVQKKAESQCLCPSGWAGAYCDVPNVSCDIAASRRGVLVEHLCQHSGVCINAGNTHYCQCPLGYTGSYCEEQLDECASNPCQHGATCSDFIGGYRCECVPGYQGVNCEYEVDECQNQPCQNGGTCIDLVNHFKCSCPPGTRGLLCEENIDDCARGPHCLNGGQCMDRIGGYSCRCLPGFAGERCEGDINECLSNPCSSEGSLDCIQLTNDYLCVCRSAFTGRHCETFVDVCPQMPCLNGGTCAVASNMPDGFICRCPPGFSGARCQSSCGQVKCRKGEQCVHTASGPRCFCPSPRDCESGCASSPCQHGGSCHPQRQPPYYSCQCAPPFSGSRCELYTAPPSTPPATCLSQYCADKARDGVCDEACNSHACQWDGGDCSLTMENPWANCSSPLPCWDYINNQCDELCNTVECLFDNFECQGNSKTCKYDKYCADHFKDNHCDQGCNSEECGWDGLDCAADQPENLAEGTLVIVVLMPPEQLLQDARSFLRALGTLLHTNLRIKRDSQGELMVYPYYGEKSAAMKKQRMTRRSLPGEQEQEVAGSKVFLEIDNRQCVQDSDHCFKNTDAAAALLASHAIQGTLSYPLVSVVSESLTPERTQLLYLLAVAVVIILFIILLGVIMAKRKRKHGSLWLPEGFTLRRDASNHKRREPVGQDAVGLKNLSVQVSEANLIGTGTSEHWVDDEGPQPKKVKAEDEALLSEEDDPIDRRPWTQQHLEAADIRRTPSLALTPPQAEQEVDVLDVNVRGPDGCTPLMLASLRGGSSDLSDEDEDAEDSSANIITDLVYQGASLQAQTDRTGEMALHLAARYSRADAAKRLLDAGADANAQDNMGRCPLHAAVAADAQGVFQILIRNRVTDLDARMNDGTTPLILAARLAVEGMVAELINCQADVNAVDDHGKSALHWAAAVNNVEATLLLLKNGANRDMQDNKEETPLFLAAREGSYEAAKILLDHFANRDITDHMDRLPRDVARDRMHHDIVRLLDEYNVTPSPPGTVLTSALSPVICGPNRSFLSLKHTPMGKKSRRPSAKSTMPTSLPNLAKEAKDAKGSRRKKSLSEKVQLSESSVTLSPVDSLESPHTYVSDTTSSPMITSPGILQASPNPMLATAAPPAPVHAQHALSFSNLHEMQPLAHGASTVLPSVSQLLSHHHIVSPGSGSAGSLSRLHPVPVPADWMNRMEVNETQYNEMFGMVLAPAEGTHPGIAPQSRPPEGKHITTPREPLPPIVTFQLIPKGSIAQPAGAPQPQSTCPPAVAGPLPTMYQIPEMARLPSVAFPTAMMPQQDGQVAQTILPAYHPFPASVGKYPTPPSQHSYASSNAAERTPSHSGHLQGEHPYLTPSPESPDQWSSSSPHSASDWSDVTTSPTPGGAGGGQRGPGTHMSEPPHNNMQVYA
Chain of Neurogenic locus notch homolog protein 3 (Homo sapiens) (Q9UM47 whole entry, looked up): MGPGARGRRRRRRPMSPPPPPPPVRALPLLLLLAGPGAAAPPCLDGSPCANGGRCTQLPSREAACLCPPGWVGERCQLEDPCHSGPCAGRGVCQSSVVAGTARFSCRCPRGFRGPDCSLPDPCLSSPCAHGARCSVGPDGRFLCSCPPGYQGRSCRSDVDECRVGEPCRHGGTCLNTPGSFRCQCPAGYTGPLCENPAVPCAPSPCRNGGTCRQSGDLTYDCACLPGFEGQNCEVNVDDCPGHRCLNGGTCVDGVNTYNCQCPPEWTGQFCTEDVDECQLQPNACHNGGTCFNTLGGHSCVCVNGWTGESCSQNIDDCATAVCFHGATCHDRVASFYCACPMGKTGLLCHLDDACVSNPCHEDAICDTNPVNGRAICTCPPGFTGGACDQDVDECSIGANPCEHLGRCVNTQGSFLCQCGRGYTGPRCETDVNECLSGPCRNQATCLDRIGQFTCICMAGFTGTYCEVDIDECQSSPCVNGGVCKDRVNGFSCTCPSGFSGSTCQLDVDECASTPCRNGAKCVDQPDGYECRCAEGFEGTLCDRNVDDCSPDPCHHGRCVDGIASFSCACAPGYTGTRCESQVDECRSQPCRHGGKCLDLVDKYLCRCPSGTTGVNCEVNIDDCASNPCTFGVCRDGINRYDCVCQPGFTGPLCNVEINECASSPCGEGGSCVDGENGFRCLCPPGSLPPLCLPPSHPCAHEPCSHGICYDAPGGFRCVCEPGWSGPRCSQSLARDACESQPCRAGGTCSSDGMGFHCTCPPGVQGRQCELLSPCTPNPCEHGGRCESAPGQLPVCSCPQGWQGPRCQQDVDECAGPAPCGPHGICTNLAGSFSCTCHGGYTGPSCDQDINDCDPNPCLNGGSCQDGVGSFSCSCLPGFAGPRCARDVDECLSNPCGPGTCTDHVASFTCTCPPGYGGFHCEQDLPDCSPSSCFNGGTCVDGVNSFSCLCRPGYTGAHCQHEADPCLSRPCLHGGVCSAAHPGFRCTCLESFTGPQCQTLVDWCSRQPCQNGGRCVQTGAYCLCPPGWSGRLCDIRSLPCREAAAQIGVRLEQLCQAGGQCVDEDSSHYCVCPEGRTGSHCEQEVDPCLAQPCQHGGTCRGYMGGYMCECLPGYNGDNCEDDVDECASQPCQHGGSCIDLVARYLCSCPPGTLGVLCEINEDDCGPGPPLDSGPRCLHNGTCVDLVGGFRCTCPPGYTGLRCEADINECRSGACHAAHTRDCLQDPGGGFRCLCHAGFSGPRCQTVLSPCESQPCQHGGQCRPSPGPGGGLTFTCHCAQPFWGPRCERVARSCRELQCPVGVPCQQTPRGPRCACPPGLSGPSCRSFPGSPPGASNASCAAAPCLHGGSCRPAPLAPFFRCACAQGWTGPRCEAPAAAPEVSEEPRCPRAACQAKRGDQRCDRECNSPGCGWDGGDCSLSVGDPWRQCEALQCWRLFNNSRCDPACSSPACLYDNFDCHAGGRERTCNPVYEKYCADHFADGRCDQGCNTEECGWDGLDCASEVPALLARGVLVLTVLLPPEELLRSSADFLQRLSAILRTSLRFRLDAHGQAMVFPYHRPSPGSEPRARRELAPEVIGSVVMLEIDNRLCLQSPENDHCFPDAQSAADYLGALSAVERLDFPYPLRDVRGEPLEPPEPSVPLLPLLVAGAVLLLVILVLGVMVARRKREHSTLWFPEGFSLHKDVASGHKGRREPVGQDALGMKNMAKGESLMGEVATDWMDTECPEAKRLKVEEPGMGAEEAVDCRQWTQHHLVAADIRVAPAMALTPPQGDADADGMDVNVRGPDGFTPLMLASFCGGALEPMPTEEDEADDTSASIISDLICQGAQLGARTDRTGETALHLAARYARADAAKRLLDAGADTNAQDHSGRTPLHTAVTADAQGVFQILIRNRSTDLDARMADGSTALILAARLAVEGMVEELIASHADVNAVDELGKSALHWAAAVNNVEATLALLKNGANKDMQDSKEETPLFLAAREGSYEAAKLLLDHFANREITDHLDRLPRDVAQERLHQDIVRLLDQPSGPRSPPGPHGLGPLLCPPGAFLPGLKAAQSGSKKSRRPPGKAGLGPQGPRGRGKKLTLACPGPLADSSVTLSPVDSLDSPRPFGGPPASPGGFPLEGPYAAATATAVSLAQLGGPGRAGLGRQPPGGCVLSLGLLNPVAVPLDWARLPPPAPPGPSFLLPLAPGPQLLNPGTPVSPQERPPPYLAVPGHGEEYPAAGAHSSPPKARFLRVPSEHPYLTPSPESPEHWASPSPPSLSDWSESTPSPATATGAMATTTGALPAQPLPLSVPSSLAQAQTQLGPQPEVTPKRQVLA

`C=CCN(Cc1ccccc1)C(=O)C(c1cccs1)N(C(=O)/C=C\C(=O)O)c1c(Cl)cccc1CO` (stereo not given): the composite z-score in test [1] was 0.233 and 1.13; in test [2] it was -0.778 and -1.07; in test [3] it was -0.241 and -0.193; in test [4], -1.08 and -2.14; in test [5], -1.53 and -2.16; in test [6], -0.984 and -1.12. Further, the composite z-score was 0.462 and -0.851 in [7]; -1.91 and -1.01 in test [9]; -0.549 and -0.38 in test [10]; -0.716 and -1.9 in test [11]; -1.36 and -0.736 in [15]; -0.128 and -0.121 in [17]. Also, the composite z-score in test [18] is -2.28 and -3.61; in [19], -1 and -1.49; in test [20] it was -0.252 and -0.359. Moreover, the z-score in test [8] is -0.0406 (inactive) and 0.885 (inactive); in test [12], 0.506 (inactive) and -0.555 (inactive); in test [13], 0.172 (inactive) and 0.261 (inactive); in [14], 0.23 (inactive) and -0.457 (inactive); in test [16] it was 2.07 (inactive) and -0.369 (inactive).
As for `CC(C)=CCCC(C)=CCON=C1C[C@@H](O)[C@@H](O)[C@@H]2[C@@H]3C(=O)N([C@@H](C)c4ccccc4)C(=O)[C@@H]3CC[C@H]12`, the composite z-score in test [1] was -0.372; in test [2], 0.384; in test [3] it was -0.044; in test [4], 0.573; in test [5], 0.744; in test [6], 1.13. Besides, the composite z-score was 0.751 in test [7]; 0.503 in [9]; 0.0627 in test [10]; 1.13 in test [11]; 2.28 in test [15]; -0.0991 in [17]. For the same molecule, the composite z-score in [18] was 0.454; in [19] it was 0.492; in [20], -0.162. For the same molecule, the z-score was -0.763 (inactive) in test [8]; -1.23 (inactive) in test [12]; -0.846 (inactive) in test [13]; -0.989 (inactive) in test [14]; -1.39 (inactive) in [16].
For `C=CCN(CCCCC)C(=O)C1N(CCOCCO)C(=O)C2C(C(=O)O)C3C=CC21O3` (stereo not given), the composite z-score in test [1] is 0.555 and 0.963; in [2] it was -0.771 and -0.902; in [3], -0.191 and -0.283; in test [4], -1.87; in test [5], -0.459 and -2.05; in test [6] it was 0.17 and -0.496. In addition, the composite z-score in test [7] was 0.891 and 1.05; in [9], -0.211 and -0.726; in test [10], -0.171 and -0.182; in test [11] it was -1.77 and -0.751; in test [15], 0.0037 and 0.198; in test [17], -0.0617 and -0.142. In addition, the composite z-score in test [18] was -1.17 and -2.1; in test [19] it was -0.574 and -1.05; in test [20], -0.275 and -0.367. Also, the z-score in [8] was 0.306 (inactive) and 0.0282 (inactive); in test [12], 0.322 (inactive) and 0.513 (inactive); in [13] it was 0.0056 (inactive) and 0.398 (inactive); in test [14], 0.912 (inactive) and 1.09 (inactive); in test [16] it was -0.45 (inactive) and -0.546 (inactive).
`C=CCN(C(=O)C(c1cccs1)N(C(=O)/C=C\C(=O)O)c1c(Cl)cccc1CO)C(C)(C)C` (stereo not given): the composite z-score in test [1] was 1.49 and 1.64; in [2], -1.2 and -1.76; in test [3], -0.232 and -0.235; in [4] it was -1.69 and -1.27; in test [5] it was -1.86 and -2.21; in test [6] it was -0.732 and -1.05. Further, the composite z-score in test [7] was -0.301 and -0.512; in test [9], -0.791 and -0.727; in test [10], 0.228 and -0.554; in test [11], -0.971 and -0.911; in test [15], -0.586 and 0.277; in test [17] it was 0.0765 and 0.231. Moreover, the composite z-score is -3.47 and -2.85 in [18]; -1.89 and -1.83 in [19]; -0.309 and -0.338 in test [20]. Also, the z-score is 1.06 (inactive) and 1.34 (inactive) in test [8]; -0.0947 (inactive) and -0.689 (inactive) in [12]; -0.588 (inactive) and -0.587 (inactive) in test [13]; -0.351 (inactive) and -0.595 (inactive) in test [14]; -0.717 (inactive) and -1.18 (inactive) in test [16].
